# Laboratory results reported in PubChem BioAssay AID588358 (NMMLSC, 2011).
# Out of some 310,000 compounds screened, about 1,500 (0.48%) were called active.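 The calls were made as follows: active = binding more than 3 SD below its plate's average and above zero; inconclusive = below that plate limit but binding exactly zero; inactive = the rest.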 The list comes from a sample in which actives are over-represented; it also holds similar structures and randomly drawn compounds.
# Target: Desmoglein-3 (Homo sapiens) (UniProt P32926)
# Sequence (P32926 whole entry, looked up, the tested form may be a part): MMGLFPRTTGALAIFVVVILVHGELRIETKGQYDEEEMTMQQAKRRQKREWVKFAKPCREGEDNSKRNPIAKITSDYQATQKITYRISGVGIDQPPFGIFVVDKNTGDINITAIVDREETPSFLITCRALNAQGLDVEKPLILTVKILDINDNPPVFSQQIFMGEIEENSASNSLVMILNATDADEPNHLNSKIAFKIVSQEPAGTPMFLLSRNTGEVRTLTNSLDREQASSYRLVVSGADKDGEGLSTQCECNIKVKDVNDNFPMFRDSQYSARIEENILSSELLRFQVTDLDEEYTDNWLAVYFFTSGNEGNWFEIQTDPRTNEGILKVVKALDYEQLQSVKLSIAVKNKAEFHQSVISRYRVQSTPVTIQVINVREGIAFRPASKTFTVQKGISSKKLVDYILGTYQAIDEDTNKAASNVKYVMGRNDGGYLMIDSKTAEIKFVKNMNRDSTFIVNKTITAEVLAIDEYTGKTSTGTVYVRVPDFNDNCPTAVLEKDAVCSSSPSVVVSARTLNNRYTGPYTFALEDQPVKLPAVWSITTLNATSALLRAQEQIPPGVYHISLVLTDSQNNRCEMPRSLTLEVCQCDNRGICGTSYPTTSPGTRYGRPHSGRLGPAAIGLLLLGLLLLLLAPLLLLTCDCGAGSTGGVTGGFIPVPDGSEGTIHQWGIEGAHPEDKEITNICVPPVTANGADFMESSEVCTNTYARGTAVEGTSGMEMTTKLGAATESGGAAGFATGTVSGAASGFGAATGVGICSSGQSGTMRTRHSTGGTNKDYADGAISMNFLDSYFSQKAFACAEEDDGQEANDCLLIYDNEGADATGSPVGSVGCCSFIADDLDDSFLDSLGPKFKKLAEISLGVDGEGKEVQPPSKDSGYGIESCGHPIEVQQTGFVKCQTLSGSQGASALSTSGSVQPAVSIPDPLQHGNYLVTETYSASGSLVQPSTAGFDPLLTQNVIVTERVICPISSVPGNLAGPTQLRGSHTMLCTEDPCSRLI
# Test: blockers of anti-DSG3 scFv binding – biochemical, bead-based, flow cytometry, scFv-GFP, primary screen (AID 588358);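 also: hits lower antibody fragment binding to DSG3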
# Conditions: DSG3-coupled beads, at 10 µM, stronger effect = lower value
row,Structure (SMILES),binding (percent of control)
1,O=C(NCCN1CCOCC1)c1ccc2c(c1)N(Cc1cccc(Cl)c1)C(=O)c1ccccc1S2(=O)=O,95.8% (inactive)
2,O=C(COC(=O)/C=C/c1ccc(Cl)cc1)NC1CCS(=O)(=O)C1 (configuration not stated),107% (inactive)
3,CCN1CCCC1CNC(=O)c1ccc2c(c1)NC(=O)/C(=C\c1ccccc1F)S2 (configuration not stated),94.9% (inactive)
4,Cc1cc(C)c([N+](=O)[O-])cc1-c1ccc(/C=N/NC(=O)c2nonc2N)o1,87.1% (active)
5,CCC(=C/c1sc2ccc3ccccc3c2[n+]1C)/C=C1\Sc2ccc3ccccc3c2N1C,75% (active)
6,CCOC(=O)c1c(S(=O)(=O)Nc2cccc(Cl)c2)c(C)n(C)c1C,52% (active)
7,O=S(=O)(NCc1ccccc1)c1ccc(S(=O)(=O)N2CCCC2)cc1,7.03% (active)
8,CN(CC(=O)Nc1ccccc1[N+](=O)[O-])Cc1ccc(Br)cc1,104% (active)
9,O=S(=O)(c1ccc(Cl)cc1)c1nc(-c2ccccc2F)oc1NCCN1CCOCC1,103% (inactive)
10,NC(=O)c1c(NC(=O)c2ccccc2)sc2c1CCCC2,63.6% (active)
11,COc1ccc(NC(=O)CSc2nnnn2-c2cccc(OC)c2)cc1,92.2% (inactive)
12,O=C(c1cc(-c2ccccc2O)on1)N1CCCC1,105% (inactive)
13,COc1ccc(OC)c(C(=O)NC2CCCc3c2cnn3-c2cc(C)cc(C)c2)c1 (configuration not stated),96.8% (inactive)
14,CCCCCCn1c(=O)n2n(c1=O)C[C@]1(OC(=O)NCc3ccc(OC)c(OC)c3)CN(S(=O)(=O)c3ccc(C)cc3)C[C@]1(O)C2,108% (inactive)
15,COc1ccc(CCNC(=S)N2CCN(S(=O)(=O)c3ccc(Cl)cc3)CC2)cc1,106% (inactive)
16,CN1CCN(c2ccncc2S(=O)(=O)N2CCCC2)CC1,102% (inactive)
17,C=CCNC(=O)c1cc(-c2ccccc2O)on1,79.7% (active)
18,CN(C(=O)COC(=O)c1nc(Cl)ccc1Cl)C1CCS(=O)(=O)C1 (configuration not stated),109% (inactive)
19,CC1=C(C(=O)Nc2cccc(C(=O)NCC(C)c3ccccc3)c2)SCCO1 (configuration not stated),106% (inactive)
20,C/C(=N\NC(=S)Nc1ccc(C)cc1)c1cc2ccccc2o1,83.6% (active)
21,O=C(Cc1ccc([N+](=O)[O-])cc1)NCCS(=O)(=O)N1CCN(c2ccccc2)CC1,97.2% (inactive)

row,Structure (SMILES),binding (percent of control)
1,COc1ccc(-c2csc(Cc3nc(O)cs3)n2)cc1,8.21% (active)
2,Cc1ccc(C=O)c([B-](F)(F)F)c1,103% (inactive)
3,CC1CCN(S(=O)(=O)c2ccc(S(=O)(=O)NCc3cccnc3)cc2)CC1,94.4% (inactive)
4,Cc1cccc(C)c1NC(=O)CNC(=O)c1ccc(N2CCOCC2)c([N+](=O)[O-])c1,95.2% (inactive)
5,Cc1cccc(OCCNC(=O)CSc2ccc(C(F)(F)F)cc2[N+](=O)[O-])c1,114% (inactive)
6,Cc1ccc(S(=O)(=O)N2CCOCC2)cc1NC(=O)c1ccncc1,96.3% (inactive)
7,COc1ccc(-n2ncc3c(SCC(=O)NNC(C)=O)ncnc32)cc1,102% (inactive)
8,C/C(=N/NC(=S)Nc1ccccc1)c1ccc2c(c1)OCO2,98.1% (inactive)
9,CC(=O)c1c(C)n(-c2ccc(N(C)C)cc2)c2ccc(OCC(N)=O)cc12,96.5% (inactive)
10,CCOc1cc(N2CCOCC2)c(OCC)cc1NC(=O)C1=NN(c2cccc(C)c2)C(=O)CC1,102% (inactive)
11,S=c1[nH]nc(-c2cc(-c3ccccc3)n[nH]2)n1/N=C/c1c2ccccc2cc2ccccc12,82.6% (active)
12,CCCCN1C(=O)C(CC(=O)NC(c2ccccc2)c2ccccc2)CC(C(=O)N2CCOCC2)=C1C (configuration not stated),102% (inactive)
13,CCOC(=O)c1cc(-c2sc(NC(=O)c3ccccc3)nc2C)n(-c2ccc(Br)cc2)n1,102% (inactive)
14,Cn1nc(N)c2ncc(C(Cl)(Cl)Cl)nc21,100% (inactive)
15,CCc1c(N=O)c(-c2ccccc2)n(O)[n+]1[O-],95.9% (inactive)
16,CCC(=O)Nc1ccc(C(=O)NNC(=O)c2ccc(Cl)cc2)cc1,103% (inactive)
17,O=C(c1cc(-c2ccc(Cl)cc2)on1)N1CCN(c2ccccc2)CC1,24.2% (active)
18,COc1ccc(CN2C(=O)C(CC(=O)NCc3cccc4ccccc34)CC(C(=O)N3CCOCC3)=C2C)cc1 (configuration not stated),102% (inactive)
19,O=C(CSc1ccc([N+](=O)[O-])cn1)Nc1ccc(N2CCOCC2)cc1,96.9% (inactive)
20,Cc1ccc(S(=O)(=O)NN=C2CC(C)(C)CC(=O)C2(C)C)cc1,98.4% (inactive)
21,NS(=O)(=O)c1ccc(NC(=O)COC(=O)c2cc3ccccc3oc2=O)cc1,9.15% (active)

row,Structure (SMILES),binding (percent of control)
1,O=C(NCC(F)(F)F)c1ccc(S(=O)(=O)NCCc2ccc3c(c2)OCCO3)cc1,97.1% (inactive)
2,COc1ccc2nc(-c3ccccn3)ccc2c1,101% (inactive)
3,COc1cc2ccccc2cc1C(=O)Nc1ccc(NC(=O)c2cccs2)cc1,87.2% (inactive)
4,Cc1ccc(S(=O)(=O)N2C[C@H]3n4c(=O)ccc(=O)n4C[C@H](OC(=O)NC4CCCC4)[C@@]3(O)C2)cc1,103% (inactive)
5,Cc1cccc(C(=O)NC2CCN(CC(=O)Nc3cccc(Cl)c3)CC2)c1,92.9% (inactive)
6,CC(C)n1ncc2c(C(=O)N3CCN(Cc4cccs4)CC3)cc(C3CC3)nc21,101% (inactive)
7,CC(C)c1cc(C(=O)N(C)C2CCCN(Cc3ccccc3F)C2)n(C)n1 (configuration not stated),96.7% (inactive)
8,Cc1ccc(Oc2cnn(-c3ccccc3)c(=O)c2Br)cc1,117% (inactive)
9,COCCn1cnc2c1c(=O)n(Cc1ccc(Br)cc1)c(=O)n2Cc1ccccc1,125% (inactive)
10,O=C(NCc1nnnn1-c1ccc(Cl)cc1)c1ccc([N+](=O)[O-])o1,98.8% (inactive)
11,Cc1cccc2c1cnn2C(=O)CCC(=O)NC1CCCCC1,102% (inactive)
12,C=CCn1c2ccccc2c2nnc(SC(CC)C(=O)Nc3nc(C)c(C(=O)OCC)s3)nc21 (configuration not stated),93.3% (inactive)
13,CCOC(=O)c1cc(-c2sc(NC(=O)c3ccccc3)nc2C)n(Cc2ccccc2)n1,101% (inactive)
14,CCOC(=O)c1c(C)[nH]c(C)c1C(=O)COC(=O)/C=C/c1cccc([N+](=O)[O-])c1,98.5% (inactive)
15,Cc1ccc(C(=O)NC(C)C(c2cccs2)N2CCOCC2)cc1C (configuration not stated),92.7% (inactive)
16,Nc1ccc2nc3c(=O)[nH]c(=S)[nH]c3nc2c1,19% (active)
17,CCc1ccc(NC(=O)Cn2nnc(C(=O)NCc3ccc(OC)cc3)c2N)cc1,106% (inactive)
18,COc1cccc(/C=N/Nc2ccc(Cl)nn2)c1,98.6% (inactive)
19,COc1cccc(NC(=O)Nc2ccc(F)cc2)c1,99.8% (inactive)
20,CCOc1cc(N2CCOCC2)c(OCC)cc1NC(=O)c1ccc(C)s1,72.7% (active)
